The list is not random: actives were taken first. Their share in the collection is about 3.7%.
BJeLR viability – BJeLR cell viability loss | BJeLR (HRASV12) viability, CellTiter-Glo ATP luminescence, 48 h | inhibition, % (concentration not given with the values) | hit rate 0.17% among 300,000; in the data active = inhibition above about 50%; inconclusive = no clear call, values can overlap the other calls
BoNT F protease – BoNT F light chain protease inhibition | inhibition, % at 10 µM | Multiplex microsphere protease cleavage assay, flow cytometry | hit rate 0.22% among 360,000; in the data active = inhibition above about 35%, passing the limit was not always enough; inconclusive = no clear call, values can overlap the other calls
Bead autofluor – compound fluorescence in toxin protease inhibitor counterscreen; AID 624483; fluorescence intensity (concentration not given with the values); hit rate 3.1% among 360,000; compound autofluorescence counterscreen, microsphere flow cytometry; hits give high values; in the data active = fluorescence intensity above about 16000; inconclusive = no clear call, values can overlap the other calls
BoNT-A LC inh2 – blocks Botulinum neurotoxin A light chain protease; multiplex microsphere protease substrate cleavage, flow cytometry; inhibition, % at 10 µM; hit rate 0.17% among 360,000
BH1578 lux ind – quorum light induction in luxS cqsA deficient V. cholerae | V. cholerae BH1578 lux reporter, luminescence, 6 h | activation, % at 18.7 µM | hit rate 0.16% among 350,000 | AID 588436; in the data active = activation mostly above about 9.7%, no sharp cut-off; inconclusive = no clear call, values can overlap the other calls; inactive = mostly below about 3.7%
Anthrax LF prot – blocks Bacillus anthracis lethal factor protease; inhibition, % at 10 µM; AID 588501; multiplex microsphere protease cleavage assay, LF; P15917; hit rate 0.12% among 360,000
Hits are given with their value; - = inactive; ? = inconclusive; . = no result given. Rule as the data show it, unless noted: active = inhibition above about 30%; inconclusive = no clear call, values can overlap the other calls; inactive = below that.

SMILES	BJeLR viability	BoNT F protease	Bead autofluor	BoNT-A LC inh2	BH1578 lux ind	Anthrax LF prot
O=S(=O)(c1ccc2c(c1)OCCO2)N1CCC(c2nc3ccccc3[nH]2)CC1	-	-	22441	-	-	-
COc1ccc(C2=NN(C)C(=NCc3ccccc3)SC2)cc1	-	-	24219	-	-	-
CN(C(=O)/C(N=Nc1cccc(C(F)(F)F)c1)=C(\O)C(F)(F)F)c1ccccc1	-	-	16687	-	-	-
CC1(C)NC(=O)N(CC(O)COc2ccc(-c3ccc(C#N)cc3)cc2)C1=O (stereo not drawn)	-	-	19940	?	-	-
Cc1cc(C)c(NC(=O)CSc2nc3ccc(N4C(=O)c5ccccc5C4=O)cc3s2)c(C)c1	-	-	-	-	-	-
Cc1cccc(OCCC(=O)NCC(c2ccco2)N2CCCCC2)c1 (stereo not drawn)	-	-	20481	?	-	-
CCCCc1nnc(NC(=O)C(C)Sc2nc(N)cc(=O)[nH]2)s1 (stereo not drawn)	-	-	21210	-	-	-
CCc1nc2ccc(C(=O)NCCCn3ccnc3)cn2c1N(CC)CCOC	.	-	-	-	-	-
COc1ccc(NC(=O)Cn2c([N+](=O)[O-])cnc2C)c(OC)c1	.	-	-	-	-	-
COc1ccc2oc(=O)c(-c3nc(C)cs3)cc2c1	.	-	20394	?	-	-
Cc1ccc(NC(=O)N2CCCC2C(=O)NCc2ccc3c(c2)OCO3)cc1 (stereo not drawn)	-	-	-	-	-	-
CC(=O)Oc1ccc(N2C(=O)CCC2=O)cc1	-	?	-	-	.	-
O=C(c1cc(-c2ccc(Cl)c(Cl)c2)on1)N1CCN(c2ccccc2)CC1	-	-	21958	-	-	-
O=C1CCCC/C1=C\Nc1ccccc1C(=O)O	-	-	19879	-	-	-
CC12CCC3C(CCC4CC(O)CCC43C)C1CC(=O)C2 (stereo not drawn)	.	-	-	-	-	-
O=C(CCCCC(=O)NCc1cccs1)NCc1cccs1	-	-	-	-	-	-
Cn1c(SCC(=O)N2CCCc3ccccc32)nnc1-c1cccs1	-	-	23321	-	-	-
Cc1ccc(C(=O)NC(=S)N2CC(C)OC(C)C2)cc1[N+](=O)[O-] (stereo not drawn)	.	-	23557	-	-	-
Cc1ccc(C2CC(=O)Nc3sc(C(N)=O)c(N)c32)cc1 (stereo not drawn)	-	-	21762	-	-	-
CCCCN(CCCC)S(=O)(=O)c1ccc2oc(C(=O)N3CCOCC3)c(C)c2c1	-	-	24116	-	-	-
CN(C)c1nc(NCc2ccccc2)nc(SCC(=O)Nc2ccc(Cl)c(Cl)c2)n1	-	-	19687	-	-	-
Cc1ccc(N2CC(C(=O)Nc3ccc(N(C)C)cc3)CC2=O)cc1C (stereo not drawn)	-	-	19991	-	-	-
COc1ccc(CNC(=O)[C@H](C)NC(=O)C2CCN(S(=O)(=O)c3ccc(C)cc3)CC2)cc1	-	-	18265	?	-	-
COc1cccc(C(O)c2nc(/C=C/c3ccccc3)cs2)c1 (stereo not drawn)	.	-	-	-	-	-
CCOC(=O)C(NC(=O)c1ccccc1)C(C)(C)SCc1ccccc1 (stereo not drawn)	.	-	-	-	-	-
SMILES	BJeLR viability	BoNT F protease	Bead autofluor	BoNT-A LC inh2	BH1578 lux ind	Anthrax LF prot
COCc1cccc(-c2csc(C(NC(C)=O)c3cccc(OC)c3)n2)c1 (stereo not drawn)	.	-	-	-	-	-
CCCCn1c(SCC(=O)NC(=O)Cc2ccccc2)nc2ccccc2c1=O	.	-	-	-	-	-
CCOC(=O)C1=CCC(C(C)(C)C)N(S(=O)(=O)c2ccc(C)cc2)C1 (stereo not drawn)	.	-	-	-	.	-
O=C1SC(SCc2ccccc2)=N/C1=C\c1ccco1	-	-	23038	-	-	-
COc1ccc(/C=C/c2c(-c3ccc(OC)cc3)oc3ccc(-c4ccc(OC)cc4)cc23)cc1	-	-	-	-	-	-
COC(=O)c1ccccc1S(=O)(=O)Oc1ccc(-c2ccc(C(=O)O)cc2)cc1	-	37	-	-	-	-
Cc1ccc(C)c(-n2nnnc2SCC(=O)NCCC2=CCCCC2)c1	-	-	16990	-	-	-
CN1C(=O)[C@H]2[C@@H](c3ccc(C(F)(F)F)cc3)N[C@]3(CCCN(CC4CCCCC4)C3=O)[C@H]2C1=O	.	-	-	-	-	-
CCCNC(=O)[C@@H]1CCCN1C(=O)C1CCN(S(=O)(=O)c2ccc(C)cc2)CC1	-	-	-	-	-	-
O=C(CSc1nc2ccc(Nc3nc(N4CCOCC4)nc(N4CCOCC4)n3)cc2s1)N1CCOCC1	-	-	-	-	-	-
O=C(Nc1ccnn1C1CCN(C(=O)c2cccnc2)CC1)c1cccc(F)c1	.	-	-	-	-	-
CN1CCN(S(=O)(=O)c2ccc(-c3ccccc3)cc2)CC1	-	-	22073	-	-	-

From PubChem BioAssay
